The campaign covered roughly 87,000 compounds. About 540 (0.62%) were called active. A call without a number means that no potency is given here. How the calls were made is not given here. Many of the other results were omitted from the sample, so actives are more common in it than they were. Potency and affinity values are given separately.
Test: MT1-MMP gene expression reporter suppression – cell-based, luciferase reporter, luminescence (AID 618);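 further: actives suppress MT1-MMP promoter-driven transcription so potencies describe inhibitors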
Conditions: MT1-MMP promoter luciferase reporter cells

Compound	outcome
Cc1c(C(=O)c2ccc(Cl)cc2Cl)cnc2cc3c(cc12)OCO3	inactive
COc1ccc(NC(=O)c2cc(OC)c(OC)c(OC)c2)cn1	inactive
COc1ccc(-c2cc3nc(C)c(CCC(=O)NC(C)CCc4ccco4)c(C)n3n2)c(OC)c1 (stereo unspecified)	inactive
COc1ccc(Nc2cc(C)nc3nc(C)nn23)cc1Cl	inactive
O=C(c1cn(-c2ccccc2)nc1-c1ccncc1)N1CCCCC1	inactive
O=C(O)CCn1c(=S)oc2ccccc21	inactive
COc1ccccc1N1CCN(C(=O)CSc2nc(-c3ccco3)cc(C(F)(F)F)n2)CC1	inactive
Nc1ccc(-c2nc3c(Cl)c(N)ccc3[nH]2)cc1	inactive
O=C(Nc1ccc2c(c1)OCO2)C1CCCCN1S(=O)(=O)c1ccccc1 (stereo unspecified)	inactive
NC1=NC2(CCC(c3ccccc3)CC2)n2c(nc3ccccc32)N1 (stereo unspecified)	inactive
COC(=O)[C@@H]1C[C@@H]2CC[C@@H](O)C[C@@H]2N1Cc1ccc(-c2ccccc2)cc1	inactive
Cc1c(C(=O)OCCOC(C)C)[nH]c2c1C(=O)CC(C)(C)C2	inactive
Cc1c(C(=O)NCc2ccoc2)oc2ccc3c(c12)C(=O)CC(C)(C)O3	inactive
Cc1noc(C)c1CSc1nnc2scc(-c3ccc(Cl)cc3)n12	inactive
CC(=O)c1ccc(OCC(O)CN2CCC(C)CC2)cc1 (stereo unspecified)	inactive
CCN(Cc1ccccc1)C(c1cc2cc(C)ccc2[nH]c1=O)c1nnnn1CCOC (stereo unspecified)	inactive
O=C(CN1C(=O)C2C3C=CC(C3)C2C1=O)Nc1nc2ccccc2[nH]1 (stereo unspecified)	inactive
c1ccc(-c2noc(-c3ccc4ccccc4c3)n2)cc1	active
O=C(/C=C/NNC(=O)c1ccccc1)c1ccccc1	inactive
CCc1ccc2[nH]c(=O)c(C(c3nnnn3Cc3ccccc3)N3CCOCC3)cc2c1 (stereo unspecified)	inactive
COc1ccccc1N1CCN(c2ncnc3c2oc2ccccc23)CC1	inactive

Compound	outcome
CC1=C(C(=O)OCc2ccccc2)C(c2ccco2)C2=C(CC(C)(C)CC2=O)N1 (stereo unspecified)	inactive
Cc1ccc(S(=O)(=O)n2nc(-c3ccc(Cl)cc3)nc2NCc2ccco2)cc1	inactive
Cc1ccc(C(=O)Nc2cccc(C(=O)O)c2)cc1S(=O)(=O)N1CCOCC1	inactive
CCOCCOC(=O)CCSc1n[nH]c(=O)[nH]c1=O	inactive
CCOC(=O)/C(=C\c1cccnc1)C(=O)c1cc(C(C)=O)c(Nc2ccccc2)s1	active
Cc1cccn2c(=O)c3cc(C(=O)NCc4ccco4)c(=N)n(CCOCCO)c3nc12	inactive
CCC(C)NS(=O)(=O)c1ccc(NC(=O)c2c(-c3ccccc3)noc2C)cc1 (stereo unspecified)	inactive
CCCCC(=O)Nc1ccc(C(=O)N2CCC(C(=O)OCC)CC2)cc1	inactive
CC(C)Oc1ccccc1C1CC(=O)Nc2cc3c(cc21)OCO3 (stereo unspecified)	active
COc1ccc(CCn2c(N3CCN(C)CC3)nc3c2c(=O)[nH]c(=O)n3C)cc1	inactive
COc1ccc(-n2ncc3c(NCc4ccco4)ncnc32)cc1	inactive
Cc1nnc(SCCn2c(N3CCN(C)CC3)nc3c2c(=O)n(C)c(=O)n3C)s1	inactive
Cc1ccc(S(=O)(=O)NCc2cccnc2)s1	inactive
CCSc1nnc(-c2ccc(Cl)cc2Cl)o1	inactive
COCCn1c(=O)c2c3c(sc2n(CC(N)=O)c1=O)CCCC3	inactive
CC(=O)N1c2ccccc2N(Cc2ccc(C)cc2C)C(=O)C1(C)C	active
COc1ccccc1NC(=O)C1C2CCCCC21 (stereo unspecified)	inactive
O=C(O)c1cccc(-c2nnn(Cc3ccccc3Cl)n2)c1	inactive
CN1CCN(c2ccccc2NC(=O)c2ccc(-c3ccccc3)cc2)CC1	inactive
CCN(CC)c1ccc2c(c1)OC(N)=C(C#N)C2c1cccnc1 (stereo unspecified)	active
CCOc1ccccc1CNC(=O)C1CCCN(c2nc3ccccc3o2)C1 (stereo unspecified)	inactive

Compound	outcome
COc1ccc(OC(C)C(=O)N2CC(C)OC(C)C2)cc1 (stereo unspecified)	inactive
CN(C)S(=O)(=O)c1ccc(C(=O)OCC(=O)NC(=O)NCc2ccccc2)cc1	inactive
CCOC(=O)c1ccc(S(=O)(=O)N2CCN(CC3CC=CCC3)CC2)cc1 (stereo unspecified)	inactive
Cc1onc(-c2c(F)cccc2Cl)c1C(=O)OCn1nnc2ccccc2c1=O	inactive
O=C(c1ccc2nc(N3CCCCC3)sc2c1)N1CCN(Cc2ccc3c(c2)OCO3)CC1	inactive
O=S(=O)(c1ccc2c(c1)nc(COc1ccc(Cl)cc1)n2CC1CCCO1)N1CCOCC1 (stereo unspecified)	active
CC1=CC(=C2C(=O)c3ccccc3C2=O)C=C(C)O1	inactive
COc1ccccc1NC(=O)c1ccc(N)cc1	inactive
CCCNc1cc(C)oc(=O)c1C(=O)CCC	inactive
O=C(c1ccco1)N1CCN=C1SCc1ccc(F)cc1	inactive
c1ccc2c(-c3nc(-c4ccncc4)no3)cccc2c1	inactive
CN1/C(=C\C(=O)c2ccco2)C(C)(C)c2ccccc21	inactive
Oc1cccc2ccc(Nc3ccccn3)nc12	active
Cc1ccc(C)c(-c2nc3cc(N)ccc3o2)c1	inactive
Cc1ccccc1NS(=O)(=O)c1ccc(N2CCCC2=O)cc1	inactive
O=C(Nc1ccc(NC(=O)C2CCCCC2)cn1)c1ccco1	active
O=S(=O)(c1cccc(-c2nc3n(n2)Cc2ccccc2-3)c1)N1CCCC1	inactive
C=CCOc1ccc2nc(NC(=O)OC)[nH]c2c1	active
Cc1nn(Cc2nc(-c3cccs3)no2)c(C)c1Br	inactive
